A short description of experiment [1]: NCI Yeast Anticancer Drug Screen. Data for the rad50 strain (AID 155).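 Further: 0% = growth of vehicle-only cultures of the same strain.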 The conditions noted are these: S. cerevisiae rad50 strain growth inhibition; at 50.0 µM; active compounds read high. The gist of the method: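 Readout: growth inhibition relative to vehicle-treated cultures. Compound exposure was carried out in a genetically defined yeast strain deficient in DNA damage repair.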

Experiment [2] can be described thus: NCI Yeast Anticancer Drug Screen. Data for the mec2-1 strain (AID 157). To be noted: S. cerevisiae mec2-1 strain, at 50.0 µM, active compounds read high. The procedure, abridged: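 Mutant yeast (mec2-1) grown with compound; growth inhibition relative to vehicle control reported.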
Experiment [3] can be described thus: NCI Yeast Anticancer Drug Screen. Data for the sgs1 mgt1 strain (AID 161).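 Further: 0% = growth of cultures given vehicle only.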 To be noted: S. cerevisiae sgs1 mgt1 strain, at 50.0 µM, active compounds read high. The gist of the method:
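Percent growth inhibition was derived by comparing compound-exposed mutant yeast with vehicle-exposed cultures. The strain carries alterations in DNA damage repair.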

A short description of experiment [4]: NCI Yeast Anticancer Drug Screen. Data for the cln2 rad14 strain (AID 165).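 Further: 0% = growth equal to vehicle treated cultures.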 To be noted: S. cerevisiae cln2 rad14 strain, at 50.0 µM, active compounds read high. The gist of the method: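 Readout is yeast growth inhibition versus vehicle-treated controls, using a strain with cln2 and rad14 alterations exposed to compound.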
The nature of experiment [5]: NCI Yeast Anticancer Drug Screen. Data for the bub3 strain (AID 167). To be noted: S. cerevisiae bub3 mutant strain, at 50.0 µM, active compounds read high. The procedure, abridged:
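Readout: yeast growth inhibition, expressed relative to vehicle-only wells. The test organism is a mutant strain from a panel with lesions in DNA repair or checkpoint genes.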

Experiment [6] is described as follows: NCI Yeast Anticancer Drug Screen. Data for the mlh1 rad18 strain (AID 175). The conditions noted are these: S. cerevisiae mlh1 rad18 strain growth inhibition; at 50.0 µM; active compounds read high. The procedure, abridged: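 Genetically defined yeast (DNA repair-deficient) exposed to compounds; growth inhibition determined relative to vehicle.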

From PubChem BioAssay (NCI) come the findings set out here.

About 79,000 compounds went through this panel and 15% of them were active in at least one assay; those are over-represented in the sample as a whole. A number with no mark means an inactive call. Activity calls are given as the source filed them. No stated cut-off is given here; in the data, active means growth inhibition above about 70%; inactive means the rest.

As for `COc1ccc(Cc2ccc(CO)cc2)cc1`, the growth inhibition in experiment [1] was 4.6%; in experiment [2], -18.9%; in experiment [3] it was -31.9%; in experiment [4] it was -20%; in experiment [5] it was -7.7%; in experiment [6], -14.2%.

Regarding `CCC1(CCC(C)C)C(=O)NC(=Nc2ccccc2)N(c2ccccc2)C1=O` (stereo unspecified), the growth inhibition in experiment [1] is 18.7%; in experiment [2] it was 7.95%; in experiment [3], -0.65%; in experiment [4], 1.55%; in experiment [5] it was 4.45%; in experiment [6], 10.1%.

Turning to `O=[N+]([O-])C[C@@]12O[C@]3(O)C4C5CC(C6C5C3C61)C42` (stereo partly specified), the growth inhibition is 6.35% in experiment [1]; 10.5% in experiment [2]; 15.3% in experiment [3]; 2.7% in experiment [4]; 1.2% in experiment [5]; 8.05% in experiment [6].

In the case of `Cc1cn(CCCn2cnc3c(=O)[nH]cnc32)c(=O)[nH]c1=O`, the growth inhibition was -13.1% in experiment [1]; -22.1% in experiment [2]; -16.7% in experiment [3]; -3.15% in experiment [4]; -21.6% in experiment [5]; -3.25% in experiment [6].

For the compound `Cc1ccc(C)c(NC(=O)C(=O)C2C(=O)N(c3ccccc3)N=C2N)c1` (stereo unspecified), the growth inhibition is -38.5% in experiment [1]; -29.4% in experiment [2]; -1.25% in experiment [3]; 1.9% in experiment [4]; -26.4% in experiment [5]; -14% in experiment [6].

On to `CCN(CC)CCNc1c(C)cccc1Cl`, for which the growth inhibition in experiment [1] is -2.9%; in experiment [2] it was 3.5%; in experiment [3], -7.1%; in experiment [4], -26.2%; in experiment [5], 1%; in experiment [6], -1.5%.

For the compound `CC1=C(C)C2C3C(=O)NC(=O)C3C1C1C3C(=O)NC(=O)C3C21` (stereo unspecified), the growth inhibition in experiment [1] is -21.8%; in experiment [2], -7.75%; in experiment [3] it was 7.3%; in experiment [4] it was -12.8%; in experiment [5] it was 10.1%; in experiment [6] it was 17.1%.

For `CCCO/N=[N+](\[O-])N(CC)CC`, the growth inhibition in experiment [1] is -7.7%; in experiment [2] it was -17.4%; in experiment [3], 7.5%; in experiment [4] it was 13.8%; in experiment [5] it was -0.8%; in experiment [6] it was -1.45%.

On to `CC1(C)C=C(C(Br)c2cccc(Cl)c2)C(=O)c2ccccc21` (stereo unspecified), for which the growth inhibition in experiment [1] is 98.3% (active); in experiment [2], 99.6% (active); in experiment [3] it was 99.8% (active); in experiment [4], 99% (active); in experiment [5], 98.8% (active); in experiment [6], 99.3% (active).

Take `COc1cc2c3c(c1)-c1c(ccc(OC)c1Oc1nnnn1-c1ccccc1)CC3N(C)CC2` (stereo unspecified): the growth inhibition is 30.4% in experiment [1]; 26.2% in experiment [2]; 28.9% in experiment [3]; 52.4% in experiment [4]; 27.8% in experiment [5]; 80.5% (active) in experiment [6].

As for `Cc1ccc2c(c1)C1(c3ccc(Cl)c(Cl)c3)Oc3ccc(C)cc3C(c3ccc(Cl)c(Cl)c3)(O2)O1`, the growth inhibition in experiment [1] was 4.1%; in experiment [2], 5.15%; in experiment [3], -6.7%; in experiment [4], 2.15%; in experiment [5] it was 3.65%; in experiment [6] it was -3%.

For the compound `CC/C(=C\c1ccccc1O)c1ccncc1`, the growth inhibition is 2.2% in experiment [1]; -8.5% in experiment [2]; 2.5% in experiment [3]; 1.85% in experiment [4]; 23.1% in experiment [5]; -0.65% in experiment [6].

Consider `CC(C)(C)NC(=O)CCC1C(C(=O)NC(C)(C)C)C2(Cl)C(Cl)=C(Cl)C1(Cl)C2(Cl)Cl` (stereo unspecified), for which the growth inhibition was 6.2% in experiment [1]; 12% in experiment [2]; 1.6% in experiment [3]; 9.8% in experiment [4]; 15.6% in experiment [5]; -2.05% in experiment [6].

In the case of `Cc1nc2ccccc2nc1C1=C(O)c2ccccc2CC1=O`, the growth inhibition was 0.85% in experiment [1]; 8.6% in experiment [2]; 10.1% in experiment [3]; -71.2% in experiment [4]; -10.2% in experiment [5]; 1.35% in experiment [6].

Take `O=C(COCC(=O)N/N=C/c1ccc(Cl)cc1Cl)N/N=C\c1cc(Cl)cc(Cl)c1`: the growth inhibition in experiment [1] was -21.1%; in experiment [2] it was -1.65%; in experiment [3], 0.75%; in experiment [4], 37.2%; in experiment [5], -1%; in experiment [6], -12.2%.

For the compound `Cc1cc(C(C)(C)CC(=O)O)cc(C)c1C`, the growth inhibition in experiment [1] is 60.6%; in experiment [2], 37.4%; in experiment [3], 27.6%; in experiment [4] it was 43.6%; in experiment [5], 54%; in experiment [6] it was 56.3%.

In the case of `Cc1cc2[nH]c3c(C#N)c(O)c(C(C)C)c(=O)n3c2cc1C`, the growth inhibition in experiment [1] is -1.05%; in experiment [2], 7.8%; in experiment [3], 11.6%; in experiment [4], 1.35%; in experiment [5] it was 10.8%; in experiment [6] it was 11.2%.

As for `COc1ccc2c(c1)c(CC(=O)O)c(Br)n2Cc1ccccc1`, the growth inhibition was 27.9% in experiment [1]; 33.4% in experiment [2]; 12% in experiment [3]; 21.4% in experiment [4]; 20.1% in experiment [5]; 77.7% (active) in experiment [6].

As to `COC(=O)c1ccccc1/C=C1\SC(=S)NC1=O`, the growth inhibition in experiment [1] was -1.6%; in experiment [2], 6.3%; in experiment [3] it was 17.9%; in experiment [4], -9.85%; in experiment [5], -4.95%; in experiment [6] it was -0.7%.

Consider `CN1C(=O)OC2C3NC(=O)OC3C(O)C(O)C21` (stereo unspecified), for which the growth inhibition in experiment [1] is -7.85%; in experiment [2], -12.3%; in experiment [3], -6.3%; in experiment [4], -1.15%; in experiment [5] it was -6.15%; in experiment [6], -8.95%.

On to `CCOC(=O)C1CC1C#N` (stereo unspecified), for which the growth inhibition is 3.4% in experiment [1]; -11.9% in experiment [2]; 9% in experiment [3]; 13.9% in experiment [4]; 9.95% in experiment [5]; 7.75% in experiment [6].
